Results reported in paper PMC4336329 (PLoS ONE, 2015).
The whole screen tested about 310,000 compounds, of which about 14,000 (4.5%) showed an effect of 50% or more. The effect is printed as a negative number. Only a selection was taken, and strong results are over-represented in it overall.

These molecules were tested against human ether-à-go-go-related gene (hERG) potassium channel (human, UniProt Q12809) (assay: primary screen, population patch clamp on CHO cells stably expressing hERG; higher = less effect of the substance).
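Note: peak tail current of the secondary pulse compared with the same well before compound.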

Sequence of human ether-à-go-go-related gene (hERG) potassium channel (Q12809 whole entry, looked up): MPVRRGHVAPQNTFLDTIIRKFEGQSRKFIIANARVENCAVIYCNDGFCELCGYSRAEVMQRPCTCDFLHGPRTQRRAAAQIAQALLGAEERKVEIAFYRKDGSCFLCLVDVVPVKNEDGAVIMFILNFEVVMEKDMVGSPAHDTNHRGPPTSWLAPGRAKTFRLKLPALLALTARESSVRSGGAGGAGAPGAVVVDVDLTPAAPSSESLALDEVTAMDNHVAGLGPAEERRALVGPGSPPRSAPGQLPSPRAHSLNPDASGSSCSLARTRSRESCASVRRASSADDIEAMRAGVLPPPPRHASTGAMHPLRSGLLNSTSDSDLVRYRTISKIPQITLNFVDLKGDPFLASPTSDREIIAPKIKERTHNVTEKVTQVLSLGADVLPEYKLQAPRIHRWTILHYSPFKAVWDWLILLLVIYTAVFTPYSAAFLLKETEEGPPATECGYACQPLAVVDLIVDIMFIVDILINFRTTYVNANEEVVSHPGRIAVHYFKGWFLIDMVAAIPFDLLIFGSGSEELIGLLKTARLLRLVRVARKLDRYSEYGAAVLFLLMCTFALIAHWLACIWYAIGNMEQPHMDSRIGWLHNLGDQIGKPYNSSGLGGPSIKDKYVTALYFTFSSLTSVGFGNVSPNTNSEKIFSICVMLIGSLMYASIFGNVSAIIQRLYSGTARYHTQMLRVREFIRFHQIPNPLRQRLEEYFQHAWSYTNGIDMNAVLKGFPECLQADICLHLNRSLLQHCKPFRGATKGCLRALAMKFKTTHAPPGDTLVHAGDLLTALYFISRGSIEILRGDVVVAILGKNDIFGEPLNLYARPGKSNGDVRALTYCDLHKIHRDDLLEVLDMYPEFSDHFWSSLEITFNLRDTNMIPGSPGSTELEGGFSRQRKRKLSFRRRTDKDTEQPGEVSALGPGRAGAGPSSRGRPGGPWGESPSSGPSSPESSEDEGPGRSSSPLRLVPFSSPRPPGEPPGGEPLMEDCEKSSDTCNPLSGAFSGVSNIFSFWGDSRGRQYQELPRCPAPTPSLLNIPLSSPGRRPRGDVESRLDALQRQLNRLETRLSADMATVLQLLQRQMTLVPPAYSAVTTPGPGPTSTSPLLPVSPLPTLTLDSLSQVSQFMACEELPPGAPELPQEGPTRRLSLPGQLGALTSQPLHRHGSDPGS

Row | SMILES | hERG current change (%, negative = inhibition) at 10uM [%]
1 | CC(C)C(NC(=O)c1ccccc1)C(=O)NC1CCCc2ccccc21 (centres unmarked) | 15
2 | Cc1ccc(C)c(C(=O)C(C)OC(=O)CN2C(=O)NC3(CC(C)CC(C)(C)C3)C2=O)c1 (centres unmarked) | 23.2
3 | CCOc1ccc(S(=O)(=O)N(C)CC(=O)NCc2ccc3c(c2)OCO3)cc1 | -64.4
4 | COc1ccc(C(=O)O/N=C(\N)Cc2ccc([N+](=O)[O-])cc2)c(OC)c1 | -57.1
5 | Cc1cc(C(F)(F)F)c2sc(N)nc2n1 | 5.61
6 | CC(NC(=O)c1ccccc1[N+](=O)[O-])C1CC2CCC1C2 (centres unmarked) | 5.96
7 | COc1ccc(OCC(=O)N2CCN(C/C=C/c3ccccc3)CC2)cc1 | -58.8
8 | Cc1cc(Cl)c(S(=O)(=O)NCc2ccncc2)cc1OCC(N)=O | 1.62
9 | CCOc1ccc(CC(=O)Nc2ccc(S(=O)(=O)N3CCCC3)cc2)cc1 | 10.4
10 | CCc1nc2ccc(C(=O)N3CCN(c4ccccc4)CC3)cc2nc1CC | -5.04
11 | Cc1ccc(C(=O)N/C(=C\c2cccs2)C(=O)NCc2ccncc2)cc1 | -52.9
12 | Cc1nnc(SC(C)C(=O)Nc2ccc(S(=O)(=O)N3CCCCC3)cc2)s1 (centres unmarked) | -18.4
13 | CCCn1c(=O)[nH]c(=O)c2c1nc(-c1ccc(C#N)cc1)n2CCOC | -2.78
14 | CC(OC(=O)c1nc(-c2ccccc2)n(-c2ccccc2)n1)C(=O)Nc1cc(Cl)cc(Cl)c1 (centres unmarked) | -6.35
15 | O=C(/C=C/c1cccc([N+](=O)[O-])c1)N1CCN(c2ccccc2F)CC1 | -38.9
16 | CN(C(=O)c1ccccc1C(=O)OCC(=O)Nc1ccccc1)c1ccccc1 | 0.655
17 | O=C(O)CC(SCC(=O)Nc1ccccc1)C(=O)O (centres unmarked) | 23
18 | CC(C)(C)C(=O)N1CCN(c2ncccc2C(F)(F)F)CC1 | 1.88
19 | C/C(=N\NC(=O)C(O)c1ccccc1)c1ccc(Br)s1 (centres unmarked) | 1.82
20 | COc1ccc(CCc2nnc(CCC(=O)N(C)Cc3ccnc4ccccc34)o2)cc1 | -37.7
21 | O=C(Cn1[nH]c(=O)c2ccccc2c1=O)OCC(=O)N(Cc1ccccc1)Cc1ccccc1 | 4.4
22 | COc1ccc(CN2CCSCC2)cc1C | 7.71

Row | SMILES | hERG current change (%, negative = inhibition) at 10uM [%]
23 | CC(C)C[C@@H](CO)N1CCN(CCCc2ccccc2)CCC1=O | -31.1
24 | COc1ccc2c(c1)C(NC(C)=O)C(=O)N2C (centres unmarked) | -5.38
25 | COCCc1nn2c(=O)cc(COC(=O)c3cc(OC)c(OC)c(OC)c3)nc2s1 | -22.6
26 | CC1(C)Cc2c(cnn2-c2ccc(F)cc2)C(NC(=O)CCCN2CCCCC2=O)C1 (centres unmarked) | 2.89
27 | Cn1cc(CN2CCN(c3ccccc3)CC2)c2ccccc21 | -54
28 | CCOC(=O)Cc1nnc(NC(=O)COc2ccc(C)cc2)s1 | 5.07
29 | O=C(Nc1ccc2oc(=O)ccc2c1)c1ccc(-c2ccc(Cl)cc2)o1 | 3.37
30 | CNC(=O)c1ccsc1NC(=O)c1ccc(Cl)s1 | -0.512
31 | Cc1ccc2c(c1)c1ncnc(N3CCN(c4ccccc4)CC3)c1n2C | -12.3
32 | Cc1ccccc1Nc1c([N+](=O)[O-])ccc2c1=NC1(CCCCC1)N=2 | -16.6
33 | COC(=O)c1ccccc1NC(=O)NCc1ccc2c(c1)OCO2 | -11.4
34 | CN1CCc2c(sc(NC(=O)C3CCCCC3)c2C(N)=O)C1.Cl | 2.22
35 | Cc1cccc(Oc2ccccc2NC(=O)CN2C(=O)NC3(CCCC3)C2=O)c1 | -6.76
36 | CCOC(=O)c1sc(NC(=O)c2ccc(S(=O)(=O)N3CCCCC3)cc2)nc1-c1ccccc1 | 18.1
37 | O=C(Nc1ccc(S(=O)(=O)N2CCCC2)cc1)c1ccccc1 | -7.24
38 | COc1cc(C2C(C(=O)c3cccs3)=C(O)C(=O)N2CCN2CCOCC2)cc(OC)c1OC (centres unmarked) | 14.3
39 | N#C/C(=C\c1ccccc1)C(=O)Nc1ccccn1 | 12.7
40 | CC1C/C(=C/c2cccn2C)C(=O)/C(=C/c2cccn2C)C1 (centres unmarked) | 9.5
41 | Cc1cc(C)nc(NC(=O)c2ccc(C)c(C)c2)n1 | 18
42 | CC(=C1C(=O)c2ccccc2C1=O)N1CCN(C/C=C/c2ccccc2)CC1 | -55.6
43 | CCOC(=O)C1CCN(c2nc3ccccc3nc2C(C#N)C(=O)OC(C)COC)CC1 (centres unmarked) | -13.9
44 | Cc1ccc(S(=O)(=O)Nc2ccc(C(=O)N3CCCC3)cc2)cc1 | -0.474

Row | SMILES | hERG current change (%, negative = inhibition) at 10uM [%]
45 | O=C1S/C(=C\c2ccc(Cl)cc2)C(=O)N1CCn1cnnn1 | -0.978
46 | COc1ccc(Br)cc1/C=N/NC(=O)C(c1ccncc1)N1CCOCC1 (centres unmarked) | 7.87
47 | COc1ccc(N2C(=O)CSC2c2ccc([N+](=O)[O-])cc2)cc1 (centres unmarked) | -37.3
48 | CC(C)(C)C(=O)NCCc1nc2ccccc2n1CC(=O)c1ccc(Cl)cc1 | -33.2
49 | CCOC(=O)COn1c(=O)c(-c2ccc(OC)c(OC)c2)[n+]([O-])c2ccccc21 | -11.9
50 | COc1ccc(CN2CCN(Cc3cccn3-c3ncccn3)CC2CCO)c(C)c1C (centres unmarked) | -81.6
51 | COC(=O)c1ccc(NC(=O)CS(=O)(=O)Cc2ccccc2)cc1 | 1.28
52 | NNC(=O)CN1C(c2ccc(Cl)cc2)=Nc2ccc(Br)cc2C1c1ccccc1 (centres unmarked) | -53.3
53 | O=C(Nc1ccc(Cl)c(Cl)c1)Nc1ccccn1 | 2.95
54 | COc1ccc(/C=N/NC(=O)c2ccccc2)cc1CN1CCN(c2ccc(F)cc2)CC1 | -74.5
55 | CN(Cc1cccc(Cl)c1Cl)c1ccc(S(=O)(=O)N2CCCCC2)cc1[N+](=O)[O-] | 5.82
56 | Cc1cccc(-c2ccc3ncnc(NCc4cccnc4)c3c2)c1 | -70.5
57 | CC1CCCC(N2CCN(C(=O)c3ccc(F)cc3)CC2)C1 (centres unmarked) | -44.1
58 | COC(=O)C(CC(C)C)NC(=O)CNC(=O)c1ccccc1C (centres unmarked) | 3.34
59 | Cc1ccc(-c2nn(-c3ccccc3)cc2C(=O)NCCCN2CCCC2=O)cc1 | -17.1
60 | Cc1ccc(/C=C/C(=O)Nc2nnc(SCc3ccc(C#N)cc3)s2)o1 | -11
61 | CN(c1ccccc1)c1ncccn1 | 18
62 | Cc1cc(=O)oc(C)c1C(=O)NCc1ccccc1 | 11.2
63 | COc1ccc(CCCc2nnc(SCC(=O)Nc3ccc(OC)cc3)o2)cc1 | 17.7
64 | O=C(CSc1ncnc2c1nnn2Cc1ccc(F)cc1)NC1CCCCC1 | 11.8
65 | O=C1NC(=O)/C(=C\c2ccccc2OCc2cccc([N+](=O)[O-])c2)N1 | -5.66
66 | CC(=O)N1CCN(S(=O)(=O)c2cccc(C(=O)N(Cc3ccccc3)c3cccc(C)c3)c2)CC1 | -27.4

Row | SMILES | hERG current change (%, negative = inhibition) at 10uM [%]
67 | Cc1nonc1OCCNCCNc1ccc([N+](=O)[O-])cc1Cl | -49.7
68 | O=C(CC(C(=O)O)c1ccc(Cl)cc1Cl)c1ccc(Cl)cc1 (centres unmarked) | 11.4
69 | COCCN1C(=O)N(c2ccccc2)C(=O)C1CC(=O)Nc1cc(OC)cc(OC)c1 (centres unmarked) | 14
70 | CCCC(=O)N1CCN(c2nc3ccccc3s2)CC1 | -24.7
71 | CCOc1ccc(C(=O)NCCCN(CC)CC)cc1 | -51.8
72 | CCCCCc1cc(=O)oc2c(C(CCN3CCCC(C)C3)c3cc(OC)c(OC)c(OC)c3)c(OC)cc(OC)c12 (centres unmarked) | -64.4
73 | CSc1cccc(NC(=S)N(CCC(C)C)C2CCN(C(C)=O)CC2)c1 | -23.3
74 | CN1CCCN(C(=O)/C=C/c2ccc(F)cc2)CC1 | -23.7
75 | COCCNC(=O)c1cc2cc3ccc(OC)cc3nc2o1 | 12.8
76 | COc1ccccc1C(=O)N(CCC1CCCN1C)c1nc2ccccc2s1 (centres unmarked) | -50.9
77 | CCOC(=O)C1(CCOC)CCN(Cc2ccc(C(=O)OC)cc2)CC1 | -27.2
78 | CCOC(=O)CNc1ncnc2nc[nH]c12 | 9.53
79 | C/C(=N/OC(=O)CC(C)C)c1cc(-c2ccc(Cl)cc2)no1 | 15
80 | Cc1cccc(N(C)c2cc(C)nc3nc(C)nn23)c1 | -15.8
81 | O=C1CC(N2CCC(c3nc4ccccc4o3)CC2)C(=O)N1Cc1cccs1 (centres unmarked) | -30.9
82 | CN(CC(=O)Nc1ccc(Cl)cc1)C(=O)COc1ncnc2ccccc12 | -8.52
83 | N#Cc1nc(-c2ccco2)oc1NCCc1ccccc1 | -5.59
84 | O=C(CCNC(=O)c1ccc([N+](=O)[O-])cc1)Nc1cc(Cl)ccc1N1CCOCC1 | -69.9
85 | COc1ccccc1C(c1nnnn1Cc1ccccc1)N1CCN(C2CCCC2)CC1.Cl (centres unmarked) | -35.5
86 | O=C(c1cc2nc(-c3ccc(F)cc3)cc(C(F)(F)F)n2n1)N1CCCCC1c1cccnc1 (centres unmarked) | -80.2
